# Measured values: PubChem BioAssay (NCI)
# Several values for one entry are separate records, joined by “and”; a condition that tells them apart may be missing. Equal entries are not always repeated. About 83,000 compounds went through this panel and 20% of them were active in at least one assay; those are over-represented in the sample as a whole.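 Compound tested at a single concentration for 48 hours in 96-well plates; a percent growth value below 10 was scored as active.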 Activity calls are given as the source filed them.
# Tested on: SK-MEL-28 melanoma
# Assay: NCI-60 one-dose screen, 48 h (100 = growth as untreated, 0 = no growth, -100 = all killed)
# Conditions: 10 µM unless noted
row,Compound,growth
1,CCN1C(=O)N(CC)C2NNC(Sc3c(C(=O)O)c4ccccc4n(CCC(C)C)c3=O)=NC21 (centres undefined),45.5% (inactive)
2,COc1ccc(/C=C/c2nc3ccccc3n3c(-c4cccc([N+](=O)[O-])c4)nnc23)cc1,-47.1% (active)
3,COc1ccc(NC(=O)N/N=C/c2c[nH]c3ccccc23)cc1,67.9% (inactive)
4,CCC(=O)c1cc(C(=O)OC)c2ccc3c4ccccc4ccc3n12,99.6% (inactive)
5,Cc1oc(-c2ccccc2)nc1CN[C@@H]1C[C@@H]2C[C@H]([C@H]1C)C2(C)C,2.07% (active)

# Tested on: SK-MEL-2 melanoma
# Assay: as above
# Conditions: 10 µM unless noted
row,Compound,growth
1,CCCCNc1ccc2c3c(cccc13)C(=O)N(NCC(O)COc1ccc3c(C)cc(=O)oc3c1)C2=O (centres undefined),96.9% (inactive)
2,CC(=O)Nc1cccc(-n2c(COc3ccc(Br)cc3)nc3ccccc32)c1,95.4% (inactive) and 112% (inactive)
3,O=C(COc1ccc(/C=C2/C(=O)Nc3ccc(Cl)cc32)cc1)Nc1ccc(Br)cc1,16.3% (inactive)
4,N#Cc1c(-c2ccc(F)cc2)nc(SCc2ccc(F)cc2)nc1N1CCNCC1,-73% (active)
5,Cc1ccc(/C=C/C(=O)c2ccc(S(=O)(=O)NCCNc3nc(N(C)C)nc(N4CCOCC4)n3)cc2)cc1,94.1% (inactive)
6,COc1ccc(N=Nc2c(N)nn3c(N)c(C#N)c(-c4ccccc4)nc23)cc1,97.6% (inactive)
7,Cc1cccc(-c2ccccc2Oc2ccc3nnc(Cl)n3n2)c1,105% (inactive)
8,CCN1CCN(Cc2ccc(C(=O)Nc3cccc(Nc4ccc5c(OC)cccc5n4)c3)cc2C(F)(F)F)CC1,-76% (active)
9,N#CCc1nnc(NC(=O)c2ccc(-n3c(=O)[nH]c4ccccc4c3=O)cc2)s1,97.7% (inactive)
10,c1n[nH]cc1-c1nc2ccc3cn[nH]c3c2c2c1CCCC2,104% (inactive)
11,Cc1ccccc1NC(=O)c1cccc(NC(=O)CCl)c1,92.9% (inactive)
12,COc1ccc(-c2cc(-c3cc(OC)c(OC)c(OC)c3)[nH]c(=O)c2C#N)cc1,97.8% (inactive)
13,O=C(CSc1nc2c(c(=O)[nH]1)CCCC2)Nc1ccccc1C(=O)O,98.9% (inactive)
14,N/C(=N\c1nc2ccccc2s1)NC(=O)Nc1ccccc1[N+](=O)[O-],20.5% (inactive)
15,FC(F)(F)c1cc2c(Cl)ncnc2n1CCN1CCOCC1,47.7% (inactive)
16,Clc1ccc(-c2nc3c4c(-c5ccccc5)c(-c5ccccc5)n(Cc5ccccc5)c4ncn3n2)cc1,-10.4% (active)
17,COc1c(B(O)O)cc(F)cc1-c1nc2c(F)cc3[nH]ncc3c2c2c1CCCC2,46.8% (inactive)
18,C/C(=N\Nc1ccc(C(=O)O)cc1)c1cnn(-c2cc(=O)[nH]c3ccc(C)cc23)c1C,106% (inactive)
19,COc1ccc(NC(=O)CSc2nnc(-c3ccc(-c4nc5ccc(Cl)cc5[nH]4)cc3)o2)cc1,39.4% (inactive)
20,COc1ccc2[nH]c(O)c(N=Nc3nc(-c4ccc(C#N)cc4)cs3)c2c1,95.8% (inactive)
21,COc1ccc(-c2nc3ccc(-c4nnc(SCC(=O)Nc5ccc(/C(C)=N\O)cc5)o4)cc3[nH]2)cc1,76.2% (inactive)
22,COc1ccc(/C=C/c2nc3ccccc3n3c(-c4cccc([N+](=O)[O-])c4)nnc23)cc1,-60.3% (active)
23,CCC(=O)c1cc(C(=O)OC)c2ccc3c4ccccc4ccc3n12,105% (inactive)
24,Cc1oc(-c2ccccc2)nc1CN[C@@H]1C[C@@H]2C[C@H]([C@H]1C)C2(C)C,85.7% (inactive)
